82 compounds from PubChem BioAssay (NCI) can be followed below.

For the experiment, the system named is HL-60(TB) leukemia. Put plainly: NCI-60 one-dose screen, 48 h (100 = growth as untreated, 0 = no growth, -100 = all killed). To be noted: 10 µM unless noted.

About 83,000 compounds went through this panel and 20% of them were active in at least one assay; those are over-represented in the sample as a whole.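 Activity criterion: percent growth below 10, measured after cells in 96-well plates were exposed to a single compound concentration for 48 hours.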 Unmarked numbers belong to inactive results. The source made the active and inactive calls.

Take `CCCCN(C=S)CCCC`: the growth was 104%.
The result for `COc1cccc2c1n([O-])c1cccc(OC)c1[n+]2=O` reads 10.3%; that for `COc1cc(-c2ncn(/C=C\c3nnco3)n2)cc(C(F)(F)F)c1`, 11.2%.
As to `O=S(=O)(NCCNc1nccc(-c2c(-c3cccc(O)c3)nc3occn23)n1)c1ccc(C(F)(F)F)cc1`, the growth was 79.1%.
As for `CN1CCN(Cc2ccc(NC(=O)c3nc4ccc5[nH]ncc5c4c4c3CCCC4)cc2C(F)(F)F)CC1`, the figure is -57.4% (active); as for `N#C/C(Sc1nc2sc3c(c2c(=O)n1Cc1ccccc1)CCCC3)=C1/SC=C(c2ccc(Cl)cc2)N1c1ccccc1`, 84.3%.
The result for `O=C1/C(=C/c2ccc(-c3ccc(Cl)cc3)o2)SC(=S)N1CCc1ccc(O)cc1` reads 8.32% (active).
As for `O=C1C(Nc2ccc(Br)cc2)=C(I)C(=O)c2ncccc21`, the figure is -43.2% (active); as for `C/C(=N\Nc1ccc(Cl)cn1)c1ccccn1`, -27.4% (active); as for `COc1ccc(OC)c(Nc2nnc(-c3cc(OC)c(OC)c(OC)c3)o2)c1`, 95.5%.
On to `Nc1[nH]n2cc(-c3ccc(F)cc3)nc2c1N=Nc1ccc(S(N)(=O)=O)cc1`, for which the growth is 94.7%.
Take `CCOc1cc2ncc(C#N)c(Nc3ccc(OCc4cccc(F)c4)c(Cl)c3)c2cc1NC(=O)CC1CCSS1` (configuration not stated): the growth is 54.8%.
The result for `COc1cc(-c2cc(/C=C/C(=O)c3ccc4c(c3)OCO4)[nH]n2)cc(OC)c1OC` reads 91.3%; that for `Cc1nc2c(c(=O)[nH]1)OCN(Cc1ccccc1)C2`, 96.5%.
As for `Cc1ccc(NC(=O)c2nc(S(C)=O)oc2-c2ccc(F)cc2)cc1Nc1nccc(-c2cccnc2)n1` (configuration not stated), the figure is 47.3%.
As for `CCSc1ccc([C@@H]2[C@@H](O)C(=O)N2c2cc(OC)c(OC)c(OC)c2)cc1`, the figure is -35.4% (active).
Consider `CCOC(=O)c1c(C)nc2c(c1N)/C(=C/c1ccc(OC)cc1)C(=O)N2Cc1ccccc1`, for which the growth is 45.8%.
For `CC(C)=CC(=O)OC(=O)C=C(C)C`, the growth was 104%.
Turning to `CCCNC(=O)Oc1ccc(/C(=C(/C)Cc2ccc(OC)cc2)c2ccc(OCCN3CCCC3)cc2)cc1`, the growth was 51.9%.
As for `CN=S(=O)(OCCCCCOS(=O)(=NC)c1ccc(C)cc1)c1ccc(C)cc1` (configuration not stated), the figure is 70.7%; as for `N#CC1=C(NC=O)Oc2c(ccc3ccccc23)C1c1ccccc1` (configuration not stated), 18.1%.
For `C=CC(=O)Nc1ccc2ncnc(Nc3cccc(NS(=O)(=O)CCC)c3Cl)c2c1`, the growth was 80.7%.
`CC(C)(C)c1ccc(N2CSC(=S)N(c3ccc(C(C)(C)C)cc3)C2)cc1`: the growth was 92.7%.
As for `Brc1ccc(-c2cn3ccnc3c(-c3ccc(Br)cc3)n2)cc1`, the figure is 30.2%.
The result for `Cc1ccc(C(=O)N/N=C/c2cccc([N+](=O)[O-])c2)cn1` reads 74%.
The result for `CC1CCc2cc(F)cc3c(=O)c(C(=O)O)cn1c23` (configuration not stated) reads 107%; that for `CNC1=C([N+](=O)[O-])C(c2ccccc2O)C(C#N)=C(c2cccs2)O1` (configuration not stated), 75.1%; that for `CS(=O)(=O)c1ccc(Nc2nc(N[C@H]3CCCC[C@H]3N)nc3cc[nH]c(=O)c23)cc1`, -16.9% (active).
Consider `CCOC(=O)c1ccc2c(c1)nc(/C=C/c1ccc(Cl)cc1)n2-c1cc(C(C)(C)C)[nH]n1`, for which the growth was 73.1%.
The result for `C[C@H](Oc1cc(-c2cnn(C3CCNCC3)c2)cnc1N)c1c(Cl)ccc(F)c1Cl` reads 58.3%; that for `CC(C)(Sc1cc(C(C)(C)C)c(O)c(C(C)(C)C)c1)Sc1cc(C(C)(C)C)c(OC(=O)CCCC(=O)O)c(C(C)(C)C)c1`, 67.6%.
The result for `c1cc2ccc3cc2cc1CNCCN1CCNCc2ccc4ccc(cc4c2)CNCCN(CCNC3)CCNCc2ccc3ccc(cc3c2)CNCC1` reads -38.7% (active).
Consider `COc1c(Cl)cc(Cl)c2ccc(C=C3C(=O)N(C)C(=O)N(C)C3=O)nc12`, for which the growth is 98.1%.
The result for `COc1ccc(C(=O)Nc2nc(-c3ccc(Cl)cc3)cs2)cc1` reads 105%.
The result for `O=C(O)c1ccc(-n2cc(/C=N/Nc3ccccc3)c(-c3ccc(F)cc3F)n2)cc1` reads 15.1%.
As for `COC(=O)c1cc(=O)nc(N/N=C/c2ccc(C)cc2)s1`, the figure is 105%; as for `Oc1c(I)cc(-c2nc3ccccc3s2)cc1CN(Cc1ccccn1)Cc1ccccn1`, 2.06% (active).
As for `COc1cccc(C(=O)NNC(=O)c2cccc3ccccc23)c1`, the growth is 97.8%.
Take `CN1CCN(C(=O)[C@@]2(C)CC[C@]3(C)CC[C@]4(C)C(=CC[C@@H]5[C@@]6(C)C/C(=C/c7ccncc7)C(=O)C(C)(C)[C@@H]6CC[C@]54C)[C@@H]3C2)CC1`: the growth was -8.87% (active).
As for `c1ccc(Nc2nnc(-c3cc(-c4cccnc4)n(-c4ccccc4)n3)s2)cc1`, the figure is 70.8%; as for `CS(=O)/C(C#N)=C\C=C\c1cccc(Cl)c1` (configuration not stated), -1.97% (active).
The result for `Cn1ccnc1C(=O)/C=C/c1ccc(C(=O)Nc2ccccc2O)cc1` reads 0.702% (active).
As for `COc1ccc(/C=C2\COc3ccc(O)c(O)c3C2=O)c(OC)c1OC`, the figure is -28.8% (active); as for `CCn1c(Cc2ccccc2Nc2c(Cl)cccc2Cl)nnc1SCC(=O)Nc1cccc(OC)c1`, 53.6%.
For `COc1ccc(-c2nc(/C=C3/C(=O)Nc4ccc(F)cc43)c3ccccn23)cc1`, the growth was 61.6%.
The result for `NS(=O)(=O)c1ccc(Cn2c(SCC(=O)N/N=C/c3ccccc3O)nc3ccccc3c2=O)cc1` reads 40.9%; that for `O=C(CC(O)c1ccncc1)c1ccccc1` (configuration not stated), 100%.
As for `CCc1c(C)c2ccc(O)c(-c3cc(-c4ccccc4)c(C#N)c(=O)[nH]3)c2oc1=O`, the growth was 109%.
With `N#CCC1=NC(c2cccs2)=Nc2ccccc2S1`, the growth is 90.9%.
Regarding `FC(F)(F)c1cc(NC2=NCCN=C(Nc3cc(C(F)(F)F)cc(C(F)(F)F)c3)SS2)cc(C(F)(F)F)c1`, the growth is 52.9%.
The result for `CC[N+](CC)(CCOCCOCC[N+](CC)(CC)Cc1ccc([N+](=O)[O-])cc1)Cc1ccc([N+](=O)[O-])cc1` reads 93.4%; that for `Cn1cc(Nc2nccc(-c3ccc(N4CCCC4)c(C#N)c3)n2)cn1`, -17.8% (active).
As for `COc1ccc(-c2ccc(-c3ccc(-c4ccc(C(=N)N)cc4)s3)s2)cc1OC`, the figure is 99.1%; as for `CC(C)(C)CC(C)(C)Nc1c(-c2ccc(C(F)(F)F)cc2)nc2cnccn12`, 79.4%.
The result for `CC(Oc1ccc(C(=O)O)cc1C(F)(F)F)c1ccc(Oc2ccccc2)cn1` (configuration not stated) reads 101%.
As to `CC(C)(C)OC(=O)NCCc1ccc(N)cc1`, the growth is 89.4%.
As for `COc1ccc(/C=N/NC(=O)CN2CCN(c3cc4c(cc3F)c(=O)c(C(=O)O)cn4C3CC3)CC2)cc1O`, the figure is 92%; as for `CCc1ccccc1NC(=O)c1sc2nc3c(cc2c1N)CCCC3`, 2.66% (active).
The result for `N=C1/C(=C2\NC3C=CC=CC3S2)C(c2ccc(Cl)cc2)C2C(=O)N(c3ccccc3)C(=S)N12` (configuration not stated) reads 100%; that for `Cc1cc2c(c(C)n1)CN(C(=O)Nc1nc(-c3cncs3)ccc1N)C2`, 139%.
The result for `COc1cc2c(cc1-c1c(C)noc1C)ncc1nc(C3CCCC3)n([C@H](C)COC(F)F)c12` reads 27.8%; that for `COc1ccc(OC)c(CCn2cncc2-c2c[nH]c3cc(Br)ccc23)c1`, -9.46% (active); that for `Cc1sc(NC(=O)c2ccc(C(C)(C)C)cc2)c(C(=O)O)c1C`, 45.2%.
Turning to `CSc1ccc(OC(C)=O)cc1C`, the growth is 97.7%.
The result for `COc1ccc2c(c1)OC(N)=C(C#N)C2c1ccc(F)cc1` (configuration not stated) reads -14.7% (active); that for `COc1cc2c(cc1OC)-c1c(oc3c4c(ccc3c1=O)OC(C)(C)C=C4)CO2`, 46.4%; that for `O=S(=O)(Nc1ccc(F)cc1)c1ccc(-c2cnc(C3CC3)o2)cc1`, -28.1% (active).
As for `CNC(=O)c1cc(Oc2ccc(NC(=O)Nc3ccc(Cl)c(OC4CCCCC4)c3)c(F)c2)ccn1`, the figure is 82.9%.
The result for `COc1cc(/C=C/C(=O)c2cccnc2Nc2ccc(F)cc2)cc(OC)c1OC` reads 5.42% (active); that for `O=[N+]([O-])c1ccc(Oc2cccc(C(F)(F)F)c2)c([N+](=O)[O-])c1`, 14.3%.
With `O=C(NC1CCCCC1)c1ccc(Nc2ncnc3c2cnn3-c2ccccc2)cc1`, the growth is 106%.
As for `COC(=O)/C(CCC=C(C)C)=C1\[C@@H](OC(C)=O)C[C@@]2(C)[C@H]1CC(=O)[C@H]1[C@@]3(C)CC[C@H](NCc4ccccc4)[C@@H](C)[C@@H]3CC[C@@]12C`, the figure is 84.7%; as for `CCCCCCCCc1cc(Cl)c(O)c(Cl)c1`, 101%.
As for `Ic1ccccc1I`, the figure is 94.1%; as for `COC(=O)[C@]12CC[C@@H](C)[C@H](C)[C@@H]1C1=CC[C@@H]3[C@@]4(C)C(C=O)=C[C@@](C)(COC(C)=O)[C@@H]4C(=O)C[C@@]3(C)[C@]1(C)CC2`, 29.8%; as for `CC(=O)N1N=C(c2ccc(Nc3nc(Nc4ccccc4)nc(Nc4ccccc4)n3)cc2)CC1c1ccccc1` (configuration not stated), 79.3%.
The result for `O=C1OC2(c3ccccc31)c1ccccc1-c1ccccc12` reads 69.6%; that for `Nc1ncnc2c1N=C(c1ccc3c(c1)OCO3)CC(c1ccc([N+](=O)[O-])cc1)N2` (configuration not stated), 88.7%.
For the compound `O=C(Nc1ccc(-n2ccc3c(NC(=O)c4ccccc4)nccc32)cc1)c1cccc(C(F)(F)F)c1`, the growth was 16.8%.
The result for `CN(CCC(=O)c1ccccc1)CCC(=O)c1ccccc1` reads 75.4%.
As for `C/C=C(\C)C(=O)N[C@H]1C(O)C[C@]2(C)C3CC[C@@]4(C)C(CC[C@@H]4C(C)N(C)C)C3CCC2C1O` (some centres not stated), the figure is 5.7% (active); as for `Cc1cccc2c1S/C(=C/c1ccc([N+](=O)[O-])cc1)C2=O`, 101%.
